Laboratory results reported in PubChem BioAssay (Tox21).
“And” between values parts separate entries of the source, which are not always exact repeats. Equal entries are not always repeated. Some compounds were tested as several samples or in several runs, with calls that do not always agree. The source made the active and inactive calls. Entries that show only a call come without a potency. Calls follow the shape of the full dose curve.

Molecular target: Estrogen receptor (Homo sapiens) (UniProt P03372)
Experiment: qHTS assay to identify small molecule agonists of the estrogen receptor alpha (ER-alpha) signaling pathway in the presence of an antagonist (AID 1259383); also: nearly all actives have a fitted effect of over 15% in size
Settings: VM7Luc4E2 cells, ERE-luciferase, +ICI-182,780, 22 h; series mostly up to 92.4 µM
Excerpt: National Center for Advancing Translational Sciences [NCATS] NIH Chemical Genomics Center [NCGC] U.S. Environmental Protection Agency [EPA] National Institutes of Environmental Health Sciences [NIEHS] National Toxicology Program [NTP] Assay overview: Estrogen receptor (ER), a member of nuclear hormone receptor plays an important role in development, metabolic homeostasis and reproduction. Two subtypes of ER, ER-alpha and ER-beta, have similar expression patterns with some uniqueness in both types. Endocrine disrupting chemicals (EDCs) and their interactions with steroid hormone receptors like ER causes disruption of normal endocrine function. Therefore, it is important to understand the effect of environmental chemicals in ER signaling pathway. For identifying ER agonists, VM7Luc4E2 cell line has been used in the current assay. VM7Luc4E2 cell line (provided by Denison MS, University of California) endogenously expresses full-length ER-alpha and is stably transfected with a plasmid containing four estrogen responsive elements (ERE) upstream of a luciferase reporter gene. This current screening for measuring luciferase reporter gene activity using VM7Luc4E2 cells against Tox21 10K library collection is a confirmation study on agonist mode screening in presence of ER-antagonist (ICI-182,780) at 10.0nM final concentration.
Assay Protocol Summary: VM7Luc4E2 cells were cultured in phenol red free assay medium containing 10% charcoal stripped FBS for 5 days prior to the assay. The cells were dispensed at 4,000 cells in 4uL of assay medium per well into white wall/solid-bottom 1536-well plates (Corning Life Sciences, Corning, NY) using a Multidrop Combi (Thermo Fisher Scientific Inc., Waltham, MA) dispenser. After the assay plates were incubated at 37C and 5% CO2 for 24hr, 1uL of 10.0nM (final concentration) ICI-182,780 or assay buffer was added using two separate tips of Flying Reagent Dispenser (FRD, Aurora Discovery, San Diego, CA). Then 23nL of compounds dissolved in DMSO at 15 concentrations and positive controls or DMSO only was transferred to the assay plates by a Pintool station (Wako, San Diego, CA). The assay plates were incubated at 37C and 5% CO2 for 22hr. For luciferase read, 4uL/well ONE-Glo reagent (Promega Corporation, Madison, WI) was added to each well using FRD and after 30min incubation at room temperature, luminescence signal was measured on ViewLux plate reader (PerkinElmer, Shelton, CT).
Potency is read from the fitted curve at half-maximal effect.

Sequence of Estrogen receptor (Homo sapiens) (P03372 whole entry, looked up): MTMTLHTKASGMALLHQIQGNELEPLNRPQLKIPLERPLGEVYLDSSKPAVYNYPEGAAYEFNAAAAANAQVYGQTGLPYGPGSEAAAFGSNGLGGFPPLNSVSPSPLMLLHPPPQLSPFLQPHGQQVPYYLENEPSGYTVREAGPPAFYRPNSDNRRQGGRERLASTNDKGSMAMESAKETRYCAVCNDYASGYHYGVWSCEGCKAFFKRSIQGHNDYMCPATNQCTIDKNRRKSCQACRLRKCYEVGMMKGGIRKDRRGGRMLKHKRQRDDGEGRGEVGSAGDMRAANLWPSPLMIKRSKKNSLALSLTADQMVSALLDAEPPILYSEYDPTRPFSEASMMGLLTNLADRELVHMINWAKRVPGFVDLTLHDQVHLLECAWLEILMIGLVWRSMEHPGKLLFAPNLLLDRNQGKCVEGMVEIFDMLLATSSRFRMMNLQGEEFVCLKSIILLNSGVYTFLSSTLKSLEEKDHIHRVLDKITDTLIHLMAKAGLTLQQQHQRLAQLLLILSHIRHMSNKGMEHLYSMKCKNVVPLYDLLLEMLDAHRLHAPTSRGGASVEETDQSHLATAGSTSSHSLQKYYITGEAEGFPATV

SMILES | Potency
CC1(C)O[C@@H]2C[C@H]3[C@@H]4C[C@H](F)C5=CC(=O)CC[C@]5(C)[C@H]4[C@@H](O)C[C@]3(C)[C@]2(C(=O)CO)O1 | inactive
CCC(C)C=O (stereo not given) | 1.09 µM (active) and inactive
CN(CCOc1ccc(CC2SC(=O)NC2=O)cc1)c1ccccn1 (stereo not given) | inactive
Nc1cc(-c2ccncc2)c[nH]c1=O | inactive
CCCCCCOC(C)=O | inactive
CC(C)(CO)COC(=O)C(C)(C)CO | inactive
COCC(C)O (stereo not given) | inactive
CC1=CC[C@H]2C[C@@H]1C2(C)C | inactive
COCC(=O)O | inactive
NC(=O)/N=N/C(N)=O | inactive
CN(C)c1ccc(C(=N)c2ccc(N(C)C)cc2)cc1 | inactive
CCc1ccccc1O | inactive
Clc1cc(Cl)c(Cl)cc1Cl | inactive
CC(C)(C)C1CCC(O)CC1 (stereo not given) | inactive
OC1CCCC1 | inactive
OCC1CCCO1 (stereo not given) | inactive
c1ccc2ccccc2c1 | inactive
O=S(=O)(Oc1ccc(Cl)cc1Cl)c1ccccc1 | inactive
CS(=O)(=O)c1ccc([C@@H](O)[C@@H](CO)NC(=O)C(Cl)Cl)cc1 | inactive
C=C1C2CCC(C2)C1(C)C (stereo not given) | inactive

SMILES | Potency
CC1(C)CC(N=C=O)CC(C)(CN=C=O)C1 (stereo not given) | inactive
Cn1c([N+](=O)[O-])cnc1COC(N)=O | inactive
S=c1nc[nH]c2nc[nH]c12 | inactive
C=CC(=O)OCCCCCCCC(C)C | inactive
NCc1cccc(CN)c1 | inactive
C=C(C)C(=O)OCCCCCCCCCCCC | inactive
O=C(c1cc(O)c(O)c(O)c1)c1ccc(O)c(O)c1O | inactive
CCOC(=O)/C=C\C(=O)OCC | inactive
Oc1ccc(OCc2ccccc2)cc1 | 15 µM (active) and inactive
CC(C)Cc1ccccc1 | inactive
COC(=O)c1ccc(C(=O)OC)cc1 | inactive
O=[N+]([O-])c1cccc(Cl)c1 | 67.4 µM (active) and inactive
CC(=O)Nc1ccc(C(=O)O)cc1 | inactive
CCCCOCCOCCOC(=O)CCCCC(=O)OCCOCCOCCCC | inactive
CCCCCC/C=C/CCCCCCCC(=O)O | inactive
O=C(c1ccc(O)cc1)c1ccc(O)cc1O | 15.5 µM (active) and 13.7 µM (active)
Cc1cc(=O)[nH]c(C(C)C)n1 | inactive
CCCCCCCCCCCCOCC1CO1 (stereo not given) | inactive
O=C1O[C@H](CO)[C@@H](O)[C@H](O)[C@H]1O | inactive
CC1=C(/C=C/C(C)=C/C=C/C(C)=C/CO)C(C)(C)CCC1 | inactive
